# Test results from PubChem BioAssay AID1745847 (National Center for Advancing Translational Sciences (NCATS), 2022).
# Hit rate of the full screen: of about 2,100 compounds, about 670 (32%) were called active. Another 50% or so got no clear call; they are omitted. The list shows a part of the results. A number with no mark means an inactive call. Calls follow the shape of the dose curve; as a rule, active = well fitted inhibition curve with a large enough effect; inconclusive = small, poorly fitted or top-dose-only effect; inactive = no such curve, though single readings can be large or run the other way.
# Assay: CMV-Luciferase Counterscreen for Inhibitors of ATXN expression; also: nearly all actives have a fitted effect of over 55% in size
# Conditions: HEK-293 CMV-luciferase reporter, luminescence, 24 h; series mostly up to 57.5 µM; activity change, negative = inhibition: at the top concentration
# % is scaled to controls: 0 for no effect and ±100 for the full control effect; potency is read from the fitted curve at half-maximal effect.
SMILES,Potency,"activity change, negative = inhibition"
Cc1cccc(N=C2NN=C(c3c(C)[nH]c4ccccc34)CS2)c1,12.6 µM (active),
Cc1cc(C)c2nc(NNC(=O)c3cc(-c4cccs4)nc4ccccc34)sc2c1,2.82 µM (active),
O=C(Nc1ccc(N2CCN(C(=O)c3ccco3)CC2)c(Cl)c1)c1cccs1,20 µM (active),
CC1CCCCC1NC(=O)/C(C#N)=C/C=C/c1ccccc1[N+](=O)[O-] (stereo not drawn),3.55 µM (active),
NC(=O)c1c(NC(=O)c2ccc(S(=O)(=O)N3CCOCC3)cc2)sc2c1CCCCC2,,-13.6% [at 11.4 µM]
CCOC(=O)C1CCN(C(=O)c2c(C)oc3c2C(=O)c2ccccc2C3=O)CC1,12.6 µM (active),
Cc1ccc(S(=O)(=O)Nc2cccc3cccnc23)c([N+](=O)[O-])c1,,80.5%
CCCCC(=O)NC(c1ccc(Cl)cc1Cl)c1ccc2cccnc2c1O (stereo not drawn),0.794 µM (active),
Nc1ccc(Oc2ccccc2-c2ccccc2)cc1,2 µM (active),
CCCCC1C(=O)CC[C@H]2[C@@H]1CC(=O)[C@@H]2C/C=C\CCCC(=O)O (stereo partly drawn),,4.23% [at 11.4 µM]
COC(=O)c1c(NC(=O)c2ccc([N+](=O)[O-])o2)sc2c1CCN(C(C)C)C2,15.8 µM (active),
COc1ccc(CSCC(=O)N/N=C/c2ccccc2O)cc1,25.1 µM (active),
Cc1ccc(-c2cc(C(=O)NCCCN3CCOCC3)no2)cc1,8.91 µM (active),
O=C(NN=Cc1ccc(O)cc1O)c1ccccc1NS(=O)(=O)c1cccs1,3.16 µM (active),
Cn1nnnc1Sc1ncnc2scc(-c3cccs3)c12,11.2 µM (active),
OCCNc1c2ccccc2nc2c(F)c(F)c(F)c(F)c12,7.94 µM (active),
COc1cc2cc(C(=O)NC(C)c3cccc4ccccc34)c(N)nc2cc1OC (stereo not drawn),,-29.5% [at 11.4 µM]
C(=N\Nc1ccc2nncn2n1)/c1ccccn1,17.8 µM (active),
CCn1c2ccccc2c2cc(/C=N/NC(=O)c3ccc(O)cc3)ccc21,,-11.8%
OC1(c2ccc(Cl)cc2)CCN(Cc2c[nH]c3ccccc23)CC1,,-23.5% [at 11.4 µM]
CC(=NNC(=O)c1ccncc1)c1ccc2ccccc2c1O,0.794 µM (active),
O=c1c2c(nc3c(-c4cccc(Br)c4)c[nH]n13)CCCC2,3.55 µM (active),
O=C(CCSc1nc2ccccc2s1)N/N=C/c1c(O)ccc2ccccc12,7.94 µM (active),

SMILES,Potency,"activity change, negative = inhibition"
COc1ccc(Nc2c3ccccc3nc3ccccc23)cc1,10 µM (active),
Nc1ccc2cc3[nH]c4cc(N)ccc4c3nc2c1,,-29.2% [at 11.4 µM]
O=C(O)CSc1cc(NS(=O)(=O)c2cccc([N+](=O)[O-])c2)c2ccccc2c1O,3.55 µM (active),
COc1ccc(S(=O)(=O)Nc2ccc(F)cc2)cc1N(C)S(=O)(=O)c1ccc(Cl)cc1,10 µM (active),
O=C(NCc1ccccc1)c1ccc(C(=O)N(C2CCCCC2)C2CCCCC2)cc1,31.6 µM (active),
Cc1ccc(C(=O)CN2C(=O)c3ccccc3S2(=O)=O)cc1,0.398 µM (active),
O=C(Nc1cccc2cccnc12)c1csc(COCCO)n1,,4.19%
COc1ccccc1CNc1nc(NCc2ccc(NC(C)=O)cc2)c2sccc2n1,,-22.7% [at 11.4 µM]
Cn1c(SCC(=O)N/N=C/c2ccc([N+](=O)[O-])s2)nnc1-c1ccccc1,22.4 µM (active),
Cn1c(=O)c2cc(NC(=O)Nc3cccnc3)ccc2n1Cc1ccc(Cl)cc1,,-24%
Cc1[nH]c(=O)c(C(=O)/C=C/c2ccccc2)c2c1CCCC2,8.91 µM (active),
COc1cc(C#Cc2c(-c3cncn3C)n(C)c3ccc(-c4cnc(N5CCOCC5)nc4)cc23)cc(OC)c1,,-19.7% [at 11.4 µM]
Cc1cc(Br)c(OCc2ccc(C(=O)N/N=C3\CC4CC=CC34)cc2)c(Br)c1 (stereo not drawn),28.2 µM (active),
COc1ccccc1NC(=S)NC(=O)c1ccc(Cn2cc(Br)cn2)cc1,,-18.1%
O=C(Nc1ccc2c(c1)CCC2)C1CCN(c2c3c(nc4ncnn24)CCC3)CC1,7.08 µM (active),
CCCCOc1ccc(NC2=NC3(CCCC3)N=C(N)N2)cc1,,-4.4%
Nc1ccc(OC(=O)Nc2ccc(O)cc2)cc1,12.6 µM (active),
NC(c1ccccc1)c1csc(NC(=O)Nc2ccccc2Oc2ccccc2)n1 (stereo not drawn),,-22.9% [at 11.4 µM]
COc1ccccc1N1CCN(c2ccnc3cc(Cl)ccc23)CC1,10 µM (active),
O=C(CN1C(=O)c2ccccc2S1(=O)=O)c1ccc(Cl)cc1Cl,1 µM (active),
C/C(=N\NC(=O)C(C)n1nc(C)c([N+](=O)[O-])c1C)c1ccccc1O (stereo not drawn),2.51 µM (active),
O=C(N/N=C/c1cc([N+](=O)[O-])ccc1O)c1cccc2cc[nH]c12,2.82 µM (active),
Cn1nnnc1Sc1ncnc2scc(-c3cccc(S(C)(=O)=O)c3)c12,14.1 µM (active),

SMILES,Potency,"activity change, negative = inhibition"
O=C(N/N=C/c1cc(Br)cc([N+](=O)[O-])c1O)c1ccc(NC(=O)c2ccc(F)cc2)cc1,3.16 µM (active),
O=C(C1CC(=O)N(c2ccc3c(c2)OCCO3)C1)N1CCN(c2ccccc2)CC1 (stereo not drawn),,-8.65% [at 11.4 µM]
CCN1CCN(C2=C(NS(=O)(=O)c3ccc(C)cc3)C(=O)c3ccccc3C2=O)CC1,3.55 µM (active),
O=C(Nc1ccc(NC(=O)c2cccs2)cc1)c1ccc2c(c1)OCO2,,-7.86% [at 11.4 µM]
CC(C)Nc1nc(-c2ccccn2)nc(-c2ccccc2)c1C#N,,-15.7%
Cc1cccc(NC(c2ccc(C)s2)c2ccc3ccc(C)nc3c2O)n1 (stereo not drawn),,21.1%
COc1ccc(C(=O)NC(=S)NNC(=O)c2c(-c3ccccc3)noc2C)cc1OC,10 µM (active),
COc1cc2[nH]c(=O)n(CCCCCC(=O)N3CC=C(c4ccccc4)CC3)c(=O)c2cc1OC,3.16 µM (active),
Cc1cccc(NC(=O)c2ccc(S(=O)(=O)N(C)c3ccccc3)cc2)n1,14.1 µM (active),
O=C(c1ccc2c(c1)OCO2)N(Cc1cccs1)C1(C(=O)NC2CCCCC2)CCCCC1,28.2 µM (active),
O=c1c2c(-c3ccccc3)csc2nc2c3ccccc3c(NCCN3CCOCC3)nn12,,-12% [at 11.4 µM]
COc1ccc(NC(=O)N2CCN(c3nc(-c4cccc(OC)c4)cs3)CC2)cc1,3.55 µM (active),
Cc1ccccc1N=Nc1ccc(O)c2ncccc12,1.41 µM (active),
C/C(=N\OCC(=O)N/N=C/c1ccccc1O)c1cccs1,12.6 µM (active),
O=c1c2ccccc2sc2nc(CCl)nn12,,-24% [at 11.4 µM]
CCCCC(=O)NC(c1ccc(OC)c(OC)c1)c1ccc2cccnc2c1O (stereo not drawn),2.82 µM (active),
CC(=O)NC(c1cccs1)c1cc([N+](=O)[O-])c2cccnc2c1O (stereo not drawn),10 µM (active),
CCCC(=O)NC(c1ccc(C(C)C)cc1)c1ccc2cccnc2c1O (stereo not drawn),0.355 µM (active),
CCN(CC)CCNC(=O)c1ccc(NC(=O)c2ccccc2-c2ccc(C(F)(F)F)cc2)cc1,,-16.1%
N#Cc1nc(Cc2cccc3ccccc23)oc1NCc1ccc(F)cc1,12.6 µM (active),
Cc1ccc(/C=C2/SC(=S)N(CCCC(=O)Nc3ccc(O)cc3)C2=O)cc1,2 µM (active),
CC(=O)NC(c1cccs1)c1cc(Br)c2cccnc2c1O (stereo not drawn),4.47 µM (active),
